Drawing on PubChem BioAssay (Tox21), this text covers Potency and activity change, negative = cytotoxicity for 40 molecules.

Structures are written as SMILES. Where “and” joins values, the source holds several entries; their conditions need not be identical. Identical values can stand only once. Inconclusive results are not listed. Entries that show only a call come without a potency. Calls of active or inactive are those of the source. Calls come from the whole dose curve; as a rule, active = well fitted cell-killing curve with a large enough effect in the repeat runs; inconclusive = weak or mixed curves, or effect the other way; inactive = flat fitted curve, though single readings scatter.
Potency is the fitted concentration of half-maximal effect.

This assay in a line: qHTS RealTime-Glo MT Cell Viability Assay in HEK293 cells - 16 hour (AID 1224872). For activity change, negative = cytotoxicity: top concentration of the series differs between compounds. Note: nearly all actives have a fitted effect of over 50% in size. To be noted: RealTime-Glo luminescence; series mostly up to 76.8 µM. From the text:
National Center for Advancing Translational Sciences [NCATS]
NIH Chemical Genomics Center [NCGC]
U.S. Environmental Protection Agency [EPA]
National Institutes of Environmental Health Sciences [NIEHS]
National Toxicology Program [NTP]
U.S. Food and Drug Administration [FDA]
Measure of cell viability is critical in the cell-base assay. Analysis of cell viability is necessary for the characterization of cell responses to cytotoxic drugs and environmental stress. A RealTime-Glo MT Cell Viability Assay to monitor cell viability in real time of continues cell culture during 40 hours of compound treatment was used to screen Tox21 10K library compounds in Hek293 cells. The RealTime-Glo MT Cell Viability Assay is a nonlytic, homogeneous, bioluminescent method to measure cell viability in real time using a simple, plate-based method. The assay involves adding NanoLuc luciferase and a cell-permeant prosubstrate to cells in culture. Viable cells reduce the proprietary prosubstrate to generate a substrate for NanoLuc luciferase. This substrate diffuses from cells into the surrounding culture medium, where it is rapidly used by the NanoLuc Enzyme to produce a luminescent signal. The signal correlates with the number of viable cells, making the assay well suited for cytotoxicity studies.
Tox21 Assay Protocol Summary:
The mixture of Hek293 cell suspension and reagents were dispensed at 600cells/6 ul/well in 1536-well tissue culture treated black solid bottom plates using a Multidrop dispenser. After the assay plates were incubated at a 37 C/5% CO2 incubator for 5 hours, 23 nL of compounds dissolved in DMSO, positive and negative controls was transferred to the assay plate by a pintool work station. The plates were incubated at 37 C for 40 hours. The luminescence intensity were measured at 0h, 8h, 16h, 24h, 32h and 40h time points using ViewLux plate reader during compound treatment.
Background: qHTS replaces the single test concentration by a dilution series.
Turning to `O=c1[nH]c2ccccc2n1CCCN1CCN(C(c2ccccc2)c2ccccc2)CC1`, the Potency was 10.7 µM (active).

As to `Nc1ccc(C(=O)O)c(O)c1`, the Potency result is “inactive”.

With `Clc1ccnc(Cl)n1`, the Potency result is “inactive”.

On to `CCC(C)[O-].CCC(C)[O-].CCOC(=O)/C=C(/C)[O-].[Al+3]`, for which the Potency result is “inactive”.

Regarding `C#C[C@]1(O)CC[C@H]2[C@@H]3[C@H](C)CC4=C(CCC(=O)C4)[C@H]3CC[C@@]21C`, the Potency result was “inactive”.

With `CCCCC(CC)CN1CN(CC(CC)CCCC)CC(C)(N)C1` (stereo not given), the Potency was 9.52 µM (active).

Regarding `CCO[Si](OCC)(OCC)OCC`, the Potency result is “inactive”.

Turning to `O=C(O)[C@H](O)[C@@H](O)[C@H](O[C@@H]1O[C@H](CO)[C@H](O)[C@H](O)[C@H]1O)[C@H](O)CO`, the Potency result was “inactive”.

With `CCCCCCCC`, the Potency entry was “inactive”.

As to `NC(=S)NC(N)=S`, the Potency entry is “inactive”.

Regarding `CCCCCCCC/C=C\CCCCCCCCN`, the Potency is 21.3 µM (active).

Regarding `CCCC(=O)OCOC(=O)C1=C(C)NC(C)=C(C(=O)OC)C1c1cccc(Cl)c1Cl` (stereo not given), the Potency entry is “inactive”.

Turning to `C[C@@H](O)[C@H](N)C(=O)O`, the activity change, negative = cytotoxicity is -1.06% [at 15.8 µM] (inactive).

With `Oc1c(I)cc(Cl)c2cccnc12`, the Potency result is “inactive”.

With `CCN1C(=O)c2ccccc2C1Nc1ccc(OCCN2CCCCC2)cc1` (stereo not given), the Potency is 4.77 µM (active).

On to `CCc1oc2ccccc2c1C(=O)c1cc(I)c(O)c(I)c1`, for which the Potency result is “inactive”.

With `O=C(O)c1cccc(C(F)(F)F)c1`, the Potency entry was “inactive”.

As to `COC(=O)c1ccccc1OC`, the Potency result is “inactive”.

With `Cc1c(N)cccc1C(F)(F)F`, the Potency result is “inactive”.

With `Cc1cc(C)c(/C=C2\C(=O)Nc3ccccc32)[nH]1`, the Potency entry is “inactive”.

On to `OCC(F)(F)F`, for which the Potency entry is “inactive”.

In the case of `O=C(O)Cc1ccccc1Nc1c(Cl)cccc1Cl`, the Potency result was “inactive”.

As to `CCC(=O)OC(=O)CC`, the Potency entry was “inactive”.

For `CCCCC/C=C\C/C=C\CCCCCCCC(=O)O`, the Potency result is “inactive”.

In the case of `CC[N+](CC)(CC)CCOc1ccc(/C=C/c2ccccc2)cc1`, the Potency result is “inactive”.

For `O=C(/C=C/c1ccc(O)c(O)c1)O[C@@H](C(=O)O)[C@@H](OC(=O)/C=C/c1ccc(O)c(O)c1)C(=O)O`, the Potency result was “inactive”.

Turning to `Cc1cccc(C(=O)O)c1O`, the Potency entry was “inactive”.

Turning to `C1CCC(SSC2CCCCC2)CC1`, the Potency entry was “inactive”.

For `Fc1ccc(C(c2ccc(F)cc2)N2CCNCC2)cc1`, the Potency entry is “inactive”.

For `CC(C)(C)NSc1nc2ccccc2s1`, the Potency entry is “inactive”.

In the case of `OC[C@@H](O)[C@@H](O)CO`, the Potency result was “inactive”.

Turning to `CCCCOC(=O)CC`, the Potency entry is “inactive”.

Regarding `Nc1cc(Cl)c(O)c(Cl)c1`, the Potency entry was “inactive”.

Regarding `Cc1nc2n(c(=O)c1CCN1CCC(c3noc4cc(F)ccc34)CC1)CCCC2`, the Potency was 3.01 µM (active).

Consider `CCCCCCCCCCCC(=O)OCC(C)OC(=O)CCCCC(=O)O` (stereo not given), for which the Potency result was “inactive”.

With `CCCCCCCCCCCCCC[N+](C)(C)Cc1ccccc1`, the Potency was 19.8 µM (active) and 9.52 µM (active) and 12.6 mM (active).

For the molecule `NC[C@H]1O[C@H](O[C@H]2[C@H](O[C@@H]3O[C@H](CO)[C@@H](O)[C@H]3O)C(O)[C@H](N)C[C@@H]2N)[C@H](N)[C@@H](O)[C@@H]1O` (stereo not given in full), the activity change, negative = cytotoxicity is 3.13% [at 6.97 µM] (inactive).

Regarding `CC(C)(C)C1CCC(=O)CC1`, the Potency result is “inactive”.

For the molecule `CCCC[P+](C)(CCCC)CCCC`, the Potency result is “inactive”.

In the case of `CC[C@H](C)COC(=O)/C=C/c1ccc(N=Cc2ccc(OC)cc2)cc1`, the Potency is 21.8 µM (active).
